Assay outcomes deposited in PubChem BioAssay by National Center for Advancing Translational Sciences (NCATS).
In the library only some 0.68% were active in any assay of this set; here they are far more common.
Tb PYK inh: qHTS of Trypanosoma Brucei Inhibitors; pyruvate kinase (Trypanosoma brucei), Q57TT1; TbPYK enzyme, Kinase-Glo Plus ATP luminescence, 45 min; Potency, µM (top dose mostly 76.8 µM), usual class: inhibitors; AID 624173, 2012; 410,000 tested, 0.12% active; further: nearly all actives have a fitted effect of over 50% in size
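Quantitative HTS: titrated library compounds versus trypanosomal pyruvate kinase in TEA buffer (pH 7.2) containing KCl, MgCl2, BSA and Tween-20. Reactions were initiated with ADP, 130 uM final. Kinase-Glo Plus luminescence was read after 45 min at RT.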
RE007 growth inh: qHTS Assay for Inhibitors of the HIV-1 protein Vpr; S. pombe RE007 Vpr strain, BacTiter-Glo ATP luminescence, 24 h; Potency, µM (titrated, usually from 92.2 µM), hits mostly inhibitors; 360,000 tested, 0.21% active; active means well fitted falling curve with a large enough effect; inconclusive means small, poorly fitted or top-dose-only effect; inactive means no such curve, though single readings can be large or run the other way; further: nearly all actives have a fitted effect of over 50% in size
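Fission yeast RE007 carrying one integrated HIV-1 vpr copy, seeded at OD 0.01 in PMG+AL medium with 23 nL pinned compound. Grown 24 h at 30 degrees; viability read by BacTiter-Glo luminescence after 5 min.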
LmPK inhibitor: qHTS Assay for Inhibitors of Leishmania Mexicana Pyruvate Kinase (LmPK). Q27686. purified LmPK, Kinase-Glo ATP luminescence, 1 h. Potency, µM (doses to about 57.5 µM), usual class: inhibitors. 290,000 tested, 0.37% active
Target sequence (Q27686 whole entry, looked up): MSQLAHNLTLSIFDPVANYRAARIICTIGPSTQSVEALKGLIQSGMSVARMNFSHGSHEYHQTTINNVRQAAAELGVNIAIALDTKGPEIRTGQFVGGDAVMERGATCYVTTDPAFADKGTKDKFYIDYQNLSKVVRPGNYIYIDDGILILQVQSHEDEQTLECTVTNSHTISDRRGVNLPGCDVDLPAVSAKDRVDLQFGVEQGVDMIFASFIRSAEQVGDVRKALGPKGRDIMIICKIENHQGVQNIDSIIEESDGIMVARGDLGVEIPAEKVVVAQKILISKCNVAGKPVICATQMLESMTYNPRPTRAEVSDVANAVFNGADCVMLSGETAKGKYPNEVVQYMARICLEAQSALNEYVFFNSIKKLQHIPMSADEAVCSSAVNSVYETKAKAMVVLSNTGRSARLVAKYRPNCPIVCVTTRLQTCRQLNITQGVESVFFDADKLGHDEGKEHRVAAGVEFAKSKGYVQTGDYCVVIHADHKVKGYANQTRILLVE
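Screened at intermediate enzyme activity to detect both inhibitors and activators: LmPK at 0.1 nM, with a 0.5 nM enzyme column as activation reference. PEP 0.5 mM, ADP 0.1 mM; ATP detected by luminescence after 1 h.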
AMA1 RON2 block: qHTS for Inhibitors of AMA1-RON; Towards Development of Antimalarial Drug Lead: Primary Screen; Plasmodium falciparum AMA1 (3D7) - RON2 peptide interaction; AlphaScreen AMA1-biotinylated RON2 peptide binding; Potency, µM (titrated, usually from 58.2 µM), actives largely listed as inhibitors; 360,000 tested, 0.2% active; further: nearly all actives have a fitted effect of over 45% in size
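AMA1 (3D7) with his tag at 25 nM final met compounds first, then biotinylated RON2 peptide at 25 nM; detection used donor plus acceptor beads, 10 µg/mL apiece, read by AlphaScreen after 30 min at room temperature.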
Large screens that a line does not name were inactive. Unless noted, the call rests on the fitted dose curve; in most records, active means well fitted curve in the direction sought with a large enough effect; inconclusive means small, poorly fitted or top-dose-only effect, or another doubt; inactive means no such curve, though single readings can be large; an effect the other way counts as inactive or inconclusive.

N/C(=N\N=C\c1cccc(O)c1)c1nonc1N	Tb PYK inh inconclusive, LmPK inhibitor 11.2µM
COC(=O)c1sccc1S(=O)(=O)Nc1ccc(S(N)(=O)=O)cc1	none
CSc1ccc(CN(C)CC(=O)Nc2c(F)cccc2F)cc1	none
O=c1c2ccccc2cnn1Cc1n[nH]c(=S)n1-c1ccc(F)cc1	Tb PYK inh inconclusive
COc1ccccc1CC(=O)Nc1cccc2c1CCCC2	none
C[C@@]12C(=O)Nc3ccc(Br)cc3C(=O)N1[C@H]1c3ccccc3OC[C@@H]1[C@@H]2c1ccccc1	none (no result: LmPK inhibitor)
O=C(CNC1CCCCCC1)Nc1ccc(N2CCCC2)cc1	none (no result: Tb PYK inh, RE007 growth inh, AMA1 RON2 block)
O=C(O)c1cc(O)c2c(c1)[C@@H]([C@H]1c3cc(C(=O)O)cc(O)c3C(=O)c3c(O[C@@H]4O[C@H](CO)[C@@H](O)[C@H](O)[C@H]4O)cccc31)c1cccc(O[C@@H]3O[C@H](CO)[C@@H](O)[C@H](O)[C@H]3O)c1C2=O	AMA1 RON2 block 1.4µM (no result: LmPK inhibitor)
COc1ccccc1N=c1oc2cc(O)ccc2cc1C(N)=O	RE007 growth inh 8.91µM
O=C(CSc1cccc[n+]1[O-])c1ccccc1Br	RE007 growth inh 22.4µM
O=C(COc1ccc2ccc(=O)oc2c1)N1CC[C@@]2(O)CCCC[C@H]2C1	none
CCN1C(=O)[C@@H]2[C@@H]3CN(S(=O)(=O)c4ccc(C)cc4)[C@@H](c4ccccc4)[C@@H]3C(=O)C[C@@H]2C1=O	none (no result: LmPK inhibitor)
COc1ccc(C(=O)Nc2ccc3c(c2)OCCO3)cc1	LmPK inhibitor 25µM
Cc1cc(-c2n[nH]c(=S)n2/N=C/c2sccc2C)n[nH]1	Tb PYK inh 7.1µM
COCc1cccc(-c2csc(C(O)c3ccc(F)c(OC)c3)n2)c1 (stereo not given)	none (no result: LmPK inhibitor)
CCCSC1=NC2(CCN(C(=O)NC3CCCCC3)CC2)N=C1c1ccc(OC)cc1	none (no result: RE007 growth inh, LmPK inhibitor, AMA1 RON2 block)
O=C(Oc1ccccc1)c1cccc(C(=O)Oc2ccccc2)c1	none (no result: RE007 growth inh, LmPK inhibitor, AMA1 RON2 block)
COC(=O)c1sccc1S(=O)(=O)Nc1ccc(N2CCCCC2)cc1	AMA1 RON2 block 14µM
COC(=O)Nc1ccc(S(=O)(=O)N2CCCC(C(=O)O)C2)cc1 (stereo not given)	none
CSc1ccccc1NC(=O)CN(C)Cc1cccc(Cl)c1	none
Cc1ccc(NC(=O)c2ccc(COc3ccccc3Cl)o2)cc1	none (no result: RE007 growth inh, LmPK inhibitor, AMA1 RON2 block)
CC(c1ccc(F)cc1)n1c(Cn2ncc3ccccc3c2=O)n[nH]c1=S (stereo not given)	Tb PYK inh 13µM
O=C(NCc1ccccc1)c1nc(-c2cccs2)no1	RE007 growth inh inconclusive
CN(C)c1ccc(/C=C/C=C2/C(=O)NC(=O)N(c3ccccc3)C2=O)cc1	Tb PYK inh inconclusive, LmPK inhibitor 12.6µM, AMA1 RON2 block inconclusive
O=C(Nc1ccc(-c2nc3cccnc3s2)cc1)C1CCCO1 (stereo not given)	Tb PYK inh inconclusive, LmPK inhibitor 14.1µM
S=C(NCC1CCCO1)N1CCN(c2ccccc2)CC1 (stereo not given)	none
O=C1C(Cl)=C(NCCc2ccccc2)C(=O)c2ccccc21	Tb PYK inh inconclusive, RE007 growth inh 6.3µM, AMA1 RON2 block 13µM (no result: LmPK inhibitor)
Cc1ccc(-c2csc3ncnc(N4CCN(C)CC4)c23)cc1C	none
COc1cc(/C=N/n2c(-c3ccccc3)n[nH]c2=S)ccc1O	Tb PYK inh 6.3µM, LmPK inhibitor inconclusive
Cc1cc(C)c(-c2csc(NC(=O)C3=COCCO3)n2)cc1C	RE007 growth inh 13µM (no result: LmPK inhibitor)
COc1ccc(CNS(=O)(=O)c2ccc(-c3ccc(=O)[nH]n3)o2)cc1	none
C=CCNC(=S)NNC(=O)c1cccn(Cc2ccc(Cl)cc2Cl)c1=O	Tb PYK inh 11µM
CCc1cc2cc(C)cc(C)c2[nH]c1=S	Tb PYK inh 11µM, LmPK inhibitor inconclusive
COc1ccc(-c2csc(NC(=O)C3=COCCO3)n2)c(OC)c1	RE007 growth inh inconclusive (no result: LmPK inhibitor)
CC1=NN(c2ccccc2)C(=O)C1=Cc1ccccc1	none (no result: LmPK inhibitor)
C/C=C(\C)CN1CCC(n2nccc2NC(=O)CCCc2ccccc2)CC1	none
S=C(Nc1ccc(Cl)cc1)c1nc2ccccc2s1	AMA1 RON2 block inconclusive
COc1cccc(-c2sc3ccc(OC)cc3c2-c2ccc(OCCN(C)C)cc2)c1	AMA1 RON2 block 14µM (no result: LmPK inhibitor)
Cn1c(-c2c(N)n(C3CCCC3)c3nc4ccccc4nc23)nc2ccccc21	RE007 growth inh 7.08µM
COc1cccc(OC)c1C(=O)NNC(=O)c1ccc(F)cc1	none
O=C(OCC(=O)N1CCN(C(=O)c2ccco2)CC1)c1cc(-c2ccc(Cl)c(Cl)c2Cl)nc2ccccc12	none
CN(Cc1ccncc1)C1CC(=O)N(c2ccc(F)cc2)C1=O (stereo not given)	none
COc1ccc(NC2=NCC(Cc3ccc(Br)cc3)S2)cc1 (stereo not given)	AMA1 RON2 block 18µM
O=[N+]([O-])c1cc(O)c2ncccc2c1	RE007 growth inh 7.9µM
Cc1ccc(N2C(=O)C3C4C=CC(CNC(=S)N5CCN(c6ccccc6)CC5)(O4)C3C2=O)cc1 (stereo not given)	RE007 growth inh 5.62µM
CCNC(=S)NNC(=O)c1cccn(Cc2ccc(Cl)cc2Cl)c1=O	Tb PYK inh inconclusive
O=C1c2ccccc2C(=Cc2cccnc2)c2ccccc21	none (no result: LmPK inhibitor)
C=CCNC1=C(Cl)C(=O)c2ccccc2C1=O	RE007 growth inh 20µM, AMA1 RON2 block 18µM
CCOc1cc(/C=N/N=C2/NC(=O)C(CC(=O)O)S2)ccc1OCc1ccc(Cl)cc1 (stereo not given)	Tb PYK inh inconclusive, LmPK inhibitor 12.6µM
O=C(Oc1ccccc1)c1cc(O)c(O)c(O)c1	Tb PYK inh inconclusive, AMA1 RON2 block 40µM (no result: LmPK inhibitor)
CSc1ccc(CN2CCC(C)(Oc3ccccc3C)C2)cc1 (stereo not given)	none (no result: LmPK inhibitor)
Cc1ccc(S(=O)(=O)NCC(=O)N(CCc2ccccc2)CC(=O)NCc2ccco2)cc1	none
O=c1cc(-c2ccccc2)oc2cc(O)c(O)c(O)c12	Tb PYK inh inconclusive (no result: LmPK inhibitor)
COc1ccc2c(Cl)c(-c3nnc4n3CCCCC4)sc2c1	none
CCOc1ccc(N2C(=O)CC(N(C)Cc3ccccc3)C2=O)cc1 (stereo not given)	RE007 growth inh 35.5µM
NC(=O)c1ncn([C@@H]2O[C@H](CNCc3cnc(N4CCOCC4)nc3)[C@@H](O)[C@H]2O)n1	none (no result: LmPK inhibitor)
CCCCCCCC#Cc1ccccc1/C=N/S(=O)c1ccc(C)cc1 (stereo not given)	Tb PYK inh 20µM, RE007 growth inh inconclusive
COC1=C(Nc2ccccc2)C(=O)c2ccccc2C1=O	RE007 growth inh inconclusive, AMA1 RON2 block 10µM
COc1ccc(CN2CCN(Cc3ccco3)CC2)cc1OC	AMA1 RON2 block 18µM
Cc1ccc(/C=N/NC(=O)c2cc(C)oc2C)cc1	LmPK inhibitor 12.6µM
O=C(O)c1cccc2c1C(=O)c1ccccc1C2=O	none
O=c1c2c(-c3ccco3)csc2nc(SCc2cn3cccnc3n2)n1-c1ccccc1	Tb PYK inh inconclusive, AMA1 RON2 block 15.8µM
COc1cc(C2c3sc(=O)[nH]c3SC3C(=O)N(c4ccc(C)cc4)C(=O)C32)ccc1O (stereo not given)	none
CN(CC(=O)Nc1cccc(F)c1)C(=O)c1cccnc1Sc1ccccc1	none (no result: LmPK inhibitor)
Cc1ccc(C(=O)OC(C)C(=O)NC2CCCCC2C)s1 (stereo not given)	none (no result: LmPK inhibitor)
Oc1c(Br)cc(/C=N/n2c(-c3ccccc3)n[nH]c2=S)cc1Br	Tb PYK inh inconclusive, LmPK inhibitor 18µM
COc1ccc(-c2nc3ccccc3[nH]2)cc1	Tb PYK inh inconclusive, RE007 growth inh inconclusive, LmPK inhibitor 12.6µM
COc1ccc(C(=O)Nc2ccc(NC(=O)c3ccccn3)cn2)cc1	none
O=c1c2ccccc2cnn1Cc1n[nH]c(=S)n1-c1cc(Cl)cc(Cl)c1	Tb PYK inh 6.3µM
